# Bioassay records as filed in PubChem.
# Mdm2 MdmX PPI = disrupts the human Mdm2-MdmX interaction. O15151+Q00987. SaOS-2 split-luciferase Mdm2/MdmX complementation, luminescence. inhibition, % at 8 µM. actives 3% (n = 330,000). AID 485346;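 active = inhibition of at least 50% at 8 µM in the primary screen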
# A1 inh = inhibitors of the anti-apoptotic protein A1, read as caspase activation; MEF A1-2A-BIM cells, Caspase-Glo 3/7 luminescence, 3 h; percent of clofoctol response, vehicle zero; caspase activation, % (no concentration beside the values); actives 0.066% (n = 330,000);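 active = over half of replicate activation scores above 10%, or exactly half above 10 with the replicate mean above 10; inconclusive = replicate mean below 10 yet half the replicates above 10; inactive = over half of replicates below 10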
# NTR1 agonist = activates human neurotensin receptor 1; NTR1-U2OS beta-arrestin-GFP spot imaging, agonist mode; actives 0.17% (n = 330,000); activation, % at 20 µM; P30989;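 active = activation at or above 40% of the spot to cytoplasm intensity ratio, with at least 20 cells analyzed; inconclusive = wells under 20 cells, flagged as cytotoxic or low count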;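 also: 0% = DMSO without peptide and 100% = 100 nM NTR1 peptide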
# Target sequence (P30989 whole entry, looked up): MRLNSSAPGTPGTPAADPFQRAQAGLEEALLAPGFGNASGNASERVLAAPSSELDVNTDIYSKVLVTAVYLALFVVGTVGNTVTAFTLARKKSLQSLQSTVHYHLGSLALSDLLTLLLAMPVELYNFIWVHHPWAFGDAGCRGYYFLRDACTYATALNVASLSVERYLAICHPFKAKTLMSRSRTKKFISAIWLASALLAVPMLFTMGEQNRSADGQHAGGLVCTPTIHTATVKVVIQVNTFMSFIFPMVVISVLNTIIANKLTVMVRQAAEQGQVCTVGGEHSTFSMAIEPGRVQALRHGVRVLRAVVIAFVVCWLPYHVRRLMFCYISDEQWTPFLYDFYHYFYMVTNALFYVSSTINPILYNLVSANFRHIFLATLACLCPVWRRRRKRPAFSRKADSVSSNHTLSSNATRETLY
# 697 NFkB inh = inhibitors of the PMA/ionomycin-induced NF-kB reporter in 697 B cells; 697 B-cell NF-kB luciferase reporter, 16 h; inhibition, % at 4 µM; actives 0.33% (n = 330,000); in the data active = inhibition above about 35%
# Beta cell apopt = blocks beta cell apoptosis. protection from apoptosis, % (test concentration not listed). AID 435005. actives 0.8% (n = 300,000). INS-1E cytokine-induced death, ATP luminescence, 48 h; percent of positive-control rescue, neutral wells zero;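 active = Every replicate reaches about 75%, or at least half do and their mean reaches it too, limit read from the data; inconclusive = At least half of replicates reach the limit but their mean does not; inactive = Under half of replicates reach the limit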;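 also: 0% = cytokine-treated negative control wells and 100% = positive control rescue; higher means more ATP so stronger rescue from cytokine killing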
# Jurkat NFkB inh = inhibitors of the PMA/ionomycin-induced NF-kB reporter in Jurkat cells; PMA/ionomycin-induced NF-kB luciferase reporter, luminescence; inhibition, % at 4 µM; actives 0.53% (n = 330,000); AID 435003; in the data active = inhibition above about 50%
# Jurkat NFkB conf = lowers PMA/ionomycin-induced NF-kB signal in Jurkat cells; shares compounds with Jurkat NFkB inh; Jurkat NF-kB luciferase, 16 h; inhibition, % at 4 µM; actives 27% (n = 2,700); AID 435020;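 active = inhibition reaching about 45% at 4 µM in either replicate, limit read from the data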;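 also: plate controls were PMA/ionomycin stimulated DMSO wells for no effect and unstimulated DMSO wells for full effect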
# * = called active by the depositor; ? = inconclusive; · = not tested or not shown. Compounds with a hit are over-represented: about 3.8% of the library has one in this group of screens.
SMILES,Mdm2 MdmX PPI,A1 inh,NTR1 agonist,697 NFkB inh,Beta cell apopt,Jurkat NFkB inh,Jurkat NFkB conf
COc1cc(SC)ccc1C(=O)Nc1ccc(C)cc1C,-242.8,-10.9,5.4,-112.2,3.1,-152.7,-86.7
O=C1/C(=C/c2ccc(Cl)cc2)SC(=S)N1CCC(=O)N1CCCCC1CCO (stereo not given),25.4,-0.4,2.8,1.8,-25.5,5.3,·
C/C(Cc1ccccc1)=N\NC(=O)c1ccccn1,1.9,0.0,0.4,8.8,-3.6,-1.7,·
O=C(CN1C(=O)CSc2ccc(S(=O)(=O)N3CCCCC3)cc21)NCc1ccccc1,15.0,1.3,-0.2,5.0,-2.3,-9.7,·
Oc1c(Cl)cc(Cl)cc1/C=C/c1ccc2cccc(O)c2n1,48.0,-0.2,3.1,-17.5,16.6,2.5,·
C=CCc1cccc(/C=N/NC(=O)CCCNc2ccc(C)cc2)c1O,·,1.2,·,·,-2.5,·,·
CCN(CC)S(=O)(=O)c1cccc(C(=O)OC2CC(C)OC2=O)c1 (stereo not given),-15.5,2.0,-2.0,11.7,-4.6,12.3,·
CCN(CC)C(=O)c1nc[nH]c1C(=O)N1CCC(C)CC1,-0.1,1.1,0.4,-2.3,-5.9,-1.6,·
CC(Nc1ncnc2ccccc12)c1ccccc1 (stereo not given),16.6,-0.2,3.2,32.3,95.7*,50.2*,62.7*
CC(=O)c1ccc(NC(=O)CN2C(=O)NC(C)(c3ccc4c(c3)OCCO4)C2=O)cc1 (stereo not given),-2.0,2.5,-0.9,-16.3,-8.0,2.2,·
O=C(C1CCCO1)N1CCN(S(=O)(=O)c2ccc(Cl)cc2)CC1 (stereo not given),-4.3,-0.1,-0.7,9.0,4.7,-1.4,·
CN(CC(=O)Nc1ccc(Cl)c(Cl)c1)C(=O)CC1OC(=O)c2ccccc21 (stereo not given),18.9,0.9,2.0,12.8,1.6,4.0,·
COc1cc(OC)c(C(=O)OCC(=O)Nc2ccc(S(=O)(=O)N3CCOCC3)cc2)cc1OC,14.8,-0.1,2.4,-9.6,1.5,-8.3,·
CCn1ncc(C2=NOC(C(=O)NCc3ccc(Cl)cc3)C2)c1C (stereo not given),45.1,1.5,0.4,-60.3,14.7,74.1*,49.6*
COc1cccc2[nH]c3c(N4CCc5ccccc5C4)ncnc3c12,-0.9,-0.2,16.7,-4.9,28.8,-31.1,·
N#CC1(NC(=O)COC(=O)C2=COCCO2)CCCCC1,24.0,2.1,-2.2,13.9,-7.1,1.9,·
CCn1nc(C)c(CN2CCCC(CNS(=O)(=O)c3ccc(OC)cc3)C2)c1C (stereo not given),-8.0,-0.1,-0.2,-7.9,2.4,11.0,·
Cc1ccc2c(c1)/C(=N/OS(=O)(=O)c1ccccc1)CCS2,14.2,-0.2,0.1,15.4,2.8,1.7,·
Cc1ccc(N=C/C(C(=O)C(F)(F)F)=C(\O)c2ccco2)cc1Cl,-313.1,-2.8,1.4,-185.5,-10.3,-183.5,-7.8
C=CCNC(=O)C1=NN(c2c(F)c(F)cc(F)c2F)C(=O)CC1,13.6,1.0,1.8,11.1,-2.6,-4.4,·
O=C(Nc1nc2c(s1)CCCC2)c1ccc(N2C(=O)CCC2=O)cc1,22.0,-3.2,0.2,-62.9,·,0.2,·
CNC(=O)c1c(NC(=O)c2ccc(S(=O)(=O)N3CCCc4ccccc43)cc2)sc2c1CCN(C)C2,26.9,-0.4,13.2,-7.4,1.5,-0.5,·
O=C(CCC(=O)N1CCOc2ccccc21)Nc1ccc(F)cc1F,10.2,0.3,1.0,14.9,-8.5,4.1,·
CCOC(=O)N1CCN(Cc2ccccn2)CC1,-19.1,0.0,-2.4,1.1,-1.2,-7.8,·
COc1ccc(C(O)(CCN2CCOCC2)c2ccccc2)cc1 (stereo not given),-26.6,-0.5,-0.4,-6.1,-2.1,-8.3,·
CS(=O)(=O)c1ccc2nc(NC(=O)c3ccccc3Cl)sc2c1,4.5,-6.3,-0.4,-10.4,-4.2,-3.7,·
N=c1n(Cc2ccccc2)c2ccccc2n1CC(O)c1ccco1 (stereo not given),35.5,0.6,0.2,-18.6,-1.7,-0.3,·
CC(NC(=O)[C@H](Cc1c[nH]c2ccccc12)NC(=O)[C@@H]1Cc2ccccc2CN1)c1ccccc1 (stereo not given in full),19.4,-0.2,-1.8,18.3,-6.4,6.8,·
CCOC(=O)c1sc2nc(C)nc(Nc3ccccc3)c2c1C,14.4,-2.3,1.6,7.4,-0.9,-6.4,·
